Assay outcomes: PubChem BioAssay, The Scripps Research Institute Molecular Screening Center
M4 PAM: human M4 muscarinic receptor positive allosteric modulators, primary screen, CHO-K1 cells, Fluo-8 calcium fluorescence | AID 624126, 2012 | activation, % at 3 µM | CHO-K1 hM4/Gqi5, ACh EC20; 0% = ACh EC20, 100% = maximal ACh | Muscarinic acetylcholine receptor M4 (Homo sapiens), P08173 | 0.4% of 360,000 active;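 active means activation above its plate's cutoff, the mean activation of sample wells plus 3 SD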
Target sequence (P08173 whole entry, looked up): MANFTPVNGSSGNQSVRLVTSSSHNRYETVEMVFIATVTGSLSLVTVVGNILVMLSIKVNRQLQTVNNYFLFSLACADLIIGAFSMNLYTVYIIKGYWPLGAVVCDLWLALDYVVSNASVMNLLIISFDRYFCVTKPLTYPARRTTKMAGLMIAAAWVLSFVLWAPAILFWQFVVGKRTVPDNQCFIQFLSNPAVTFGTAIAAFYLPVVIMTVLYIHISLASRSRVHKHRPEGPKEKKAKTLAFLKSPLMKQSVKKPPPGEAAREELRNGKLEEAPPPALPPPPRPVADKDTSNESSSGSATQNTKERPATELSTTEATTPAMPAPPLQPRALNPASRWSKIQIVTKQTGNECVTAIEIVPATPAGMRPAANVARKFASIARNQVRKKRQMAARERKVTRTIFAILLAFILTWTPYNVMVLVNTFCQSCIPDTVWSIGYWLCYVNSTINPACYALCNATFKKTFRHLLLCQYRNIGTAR
CHO-K1 Ca ag: counter-screen for M1 agonists: effect in parental CHO-K1 cells. Fluo-8 calcium fluorescence; scaled to maximal ATP response, vehicle zero. activation, % at 3 µM. 0.48% of 360,000 active. AID 602248, 2012; in the data active means activation above about 15%;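 further: untransfected CHO-K1 host cells lacking M1 receptor as counterscreen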
CHRM4 agonist: human M4 muscarinic receptor agonists, primary screen, CHO-K1 cells, Fluo-8 calcium fluorescence | activation, % at 3 µM | Muscarinic acetylcholine receptor M4 (Homo sapiens), P08173 | CHO-K1 hM4/Gqi5; vehicle 0%, full acetylcholine response 100% | 0.14% of 360,000 active;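 active means activation above the run mean over all test wells plus 3 SD, cut at about 32% in these data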;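 further: peak over basal fluorescence ratio per well then scaled between controls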
CHO-K1 Ca PAM: nonselective calcium activators in parental CHO-K1 cells, primary screen, counter-screen for M1 PAM project, cell-based, Fluo-8 calcium fluorescence, full deck, 1536-well. ATP EC20; 0% at ATP EC20, 100% at ATP max. activation, % at 3 µM. 0.02% of 360,000 active. AID 602247, 2012;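 active means activation above the run cutoff, the mean activation of all test compounds plus 3 SD, cut at about 40% in these data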;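 further: peak over basal fluorescence ratio in a 140 s read after ATP addition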
CHO-K1 Ca antag: nonselective inhibitor or artifact in parental CHO-K1 cells; ATP-induced calcium, Fluo-8 fluorescence; AID 602250; 0.6% of 360,000 active; inhibition, % at 3 µM;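 active means inhibition above a per-plate cutoff, the plate's mean sample inhibition plus 3 SD, cut at about 24% in these data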
CHRM4 antagonist: human M4 muscarinic receptor antagonists, primary screen, CHO cells, Fluo-8 calcium fluorescence. 0.73% of 360,000 active. Muscarinic acetylcholine receptor M4 (Homo sapiens), P08173. inhibition, % at 3 µM. CHO-hM4 cells, ACh EC80;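 active means inhibition above its plate's cutoff, the mean inhibition of sample wells plus 3 SD, cut at about 27% in these data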
Each line names hits and unclear results; the compound was inactive in the other large screens. Rows were chosen to be rich in hits. Some 2% of all compounds tested hit in one or more screens of this group.

CC(=O)O[C@H]1CC(=O)OC(C)(C)C2CC(=O)[C@]3(C)C(CC[C@@](C)([C@@H](O[C@@H]4O[C@H](CO)[C@@H](O)[C@H](O)[C@H]4O)c4ccoc4)[C@@]34O[C@@H]4C(=O)O)[C@]21C (some centres undefined)	none
Cc1ccc(S(=O)(=O)N2C[C@H]3C(=O)C[C@@H]4C(=O)N(c5ccccc5)C(=O)[C@@H]4[C@@H]3C[C@H]2c2cccc(Cl)c2)cc1	CHO-K1 Ca antag 31
Nc1[nH]n2c(=O)c3c(nc2c1N=Nc1ccc(Cl)cc1)CCCC3	none
COc1ccc(/C=N/Nc2ccc(C(F)(F)F)cc2[N+](=O)[O-])cc1O	none
Cc1ccccc1C(=O)Nc1nnc(SC(C)C)s1	none
O=C1c2ccccc2C(=O)N1Nc1ccccc1	none
CC(C)C1C(=O)N(Cc2cn(Cc3ccco3)nn2)CCS(=O)(=O)N1Cc1ccc(-c2cccc(N(C)C)c2)cc1 (centres undefined)	M4 PAM 17.8
CCCOC(=O)c1ccc(Oc2coc3c(CN(CC)CC)c(O)ccc3c2=O)cc1	CHRM4 antagonist 93.3
Cn1c(SCC(=O)NCc2ccco2)nnc1C1CCCC1	none
CC(=O)c1ccc(NC(=S)NCC(c2ccco2)N2CCCC2)cc1 (centres undefined)	none
Cc1ccc2nc(N(CCCN(C)C)C(=O)COc3ccc(Cl)cc3)sc2c1	CHRM4 agonist 38
COc1cc(C(=O)NCC(=O)N/N=C/c2ccc(OC(=O)c3ccco3)cc2)cc(OC)c1OC	none
COc1ccc(O)c(C(=O)/C=C/c2cc3ccccc3o2)c1	M4 PAM 19
COc1cccc(OCc2cc(C(=O)N3CCC(c4ccncc4)CC3)no2)c1	none
CN1CCN(c2ccccc2NC(=O)C(Cc2ccccc2)n2cccc2)CC1 (centres undefined)	CHRM4 antagonist 31.9
Cc1ccc(C(=O)NCc2ccc3c(c2)OCO3)cc1	none
Cc1cccc2cc(-c3ccccc3)c(-c3ccccc3)c[n+]12	CHRM4 antagonist 37.7
COc1ccc(C(=O)/C=C/C(=O)N(CC(=O)NC2CCCCC2)CC2CCCO2)c(O)c1 (centres undefined)	CHRM4 antagonist 28.5
CCCN1CCN(C(=O)CCS(=O)(=O)c2cc3c(cc2Cl)NC(=O)CO3)CC1	CHO-K1 Ca antag 26.1
CCNC(=O)NC1c2ccccc2CSc2ccccc21 (centres undefined)	none
CCCn1c(SCC(=O)Nc2ccccc2Cl)nc(O)cc1=O	none
Cc1[nH]nc(SCC(=O)NC(C)c2ccccc2)c1[N+](=O)[O-] (centres undefined)	CHO-K1 Ca antag 25
O=C(CNC(=O)N1CC(=O)Nc2ccccc21)NCc1ccc(Cl)cc1	none
COC(C/C=C/[C@@H](O)COCc1ccccc1)OC	none
O=C(COC(=O)c1cnccn1)NCc1ccc2c(c1)OCO2	none
COc1ccc(-c2csc(C(O)c3ccc(F)c(F)c3)n2)cc1 (centres undefined)	CHRM4 agonist 33.0
CN(C)C(=O)CSc1nnc(-c2cc(-c3cccs3)nc3ccccc23)o1	CHO-K1 Ca antag 27
C[C@H](NC(=O)c1ccccc1Cl)C(=O)Nc1ccccc1F	CHRM4 antagonist 75
C=CC[C@H](CC(=O)NCCO)C(=O)N[C@H](COC(=O)[C@H](CC=C)CC(=O)OC(C)(C)C)Cc1c[nH]c2ccccc12	none
O=C(COC(=O)c1ccccc1C(=O)OCC(=O)NCCc1c[nH]c2ccccc12)NCCc1c[nH]c2ccccc12	CHRM4 antagonist 43.0
C=CCn1c(O)c(C(CC)=NCc2cccnc2)c(=O)[nH]c1=O	CHO-K1 Ca antag 25
Cc1nc(-c2ccccc2OC(F)(F)F)[nH]c(=O)c1Cl	none
Cn1nc(C(=O)OCC(=O)c2ccccc2)c2ccccc2c1=O	none
Cc1ccc(NN2C(=O)C=C(c3ccccc3)C2=O)cc1	CHRM4 antagonist 35
NC(Cc1ccc(C(F)(F)F)cc1)c1csc(Nc2ccccn2)n1 (centres undefined)	CHRM4 agonist 41.0
